Potency and outcome data for 47 molecules are collected here from PubChem BioAssay (NCATS).

Results filed as inconclusive are left out. Where a call stands in place of a potency, no number is given. Calls of active or inactive are those of the source. Calls follow the shape of the dose curve; as a rule, active = well fitted inhibition curve with a large enough effect; inconclusive = small, poorly fitted or top-dose-only effect; inactive = no such curve, though single readings can be large or run the other way.

Assay [1] is described as follows: qHTS assay for measurement of the activity of small molecule inhibitors on Zika virus induced Caspase-3 activity in human iPSC derived neural progenitor cells (hNPCs) (AID 1224857). Also: nearly all actives have a fitted effect of over 65% in size. In a few lines: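 Zika virus (2 FFU/cell) infection of human iPSC-derived NPCs, 6 h, following 1 h compound preincubation. Read-out: Caspase-Glo 3/7 luminescence.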
Assay [2] can be described thus: qHTS assay for measurement of the activity of small molecule inhibitors on Zika virus induced Caspase-3 activity in human astrocytoma cells (AID 1224859). Put shortly:
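Caspase activation in ZIKV-infected SNB-19 cells (2 FFU/cell, 6 h) measured by Caspase-Glo 3/7 luminescence after 30 min RT; compound pre-incubated 1 h; normalised to uninfected and infected controls.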

As to `CNC(=O)c1cnn(-c2nc(N)c3ncn([C@@H]4O[C@H](CO)[C@@H](O)[C@H]4O)c3n2)c1`, in assay [1], the Potency entry was “inactive”.
Regarding `CCCC(=O)Nc1ccc(O)c(C(C)=O)c1`, in assay [1], the Potency entry was “inactive”. For the same molecule, the outcome in assay [2] was inactive.
`CC(C)C(=O)OCc1cccc(OC(=O)[C@@H]2N3C(=O)[C@@H](NC(=O)Cc4ccccc4)[C@H]3SC2(C)C)c1`: the Potency entry in assay [1] was “inactive”.
For `C[C@H]1C[C@H](O)c2ccsc2S1(=O)=O`, the Potency result in assay [1] is “inactive”. The call in assay [2] was inactive.
Regarding `NS(=O)(=O)c1cc(C(=O)NN2C[C@H]3[C@H]4CCC(C4)[C@H]3C2)ccc1Cl`, the Potency result in assay [1] is “inactive”. In addition, in assay [2], the result was inactive.
With `CC(=O)O[C@H]1CC[C@@]2(C)C(=CC[C@@H]3[C@@H]2CC[C@]2(C)C(C(C)=O)=CC[C@@H]32)C1`, in assay [1], the Potency entry is “inactive”.
Same read-out and setting: next, `CCCOc1ccc2c(c1)CC[C@@H]1[C@@H]2CC[C@]2(C)C(OC)CC[C@@H]12` (stereo partly drawn): “inactive”.
As for `Cc1nc(C2CCCCC2)c(-c2ccc(S(N)(=O)=O)c(F)c2)o1`, the Potency result in assay [1] is “inactive”.
The same measure, in the same setting: next, `C[C@@H]1C[C@H]2[C@@H]3CCC4=CC(=O)C=C[C@]4(C)[C@@]3(F)[C@@H](O)C[C@]2(C)[C@@]1(O)C(=O)COC(=O)c1ccncc1`: “inactive”; `CC(=O)N(CC(=O)N(C)C)c1ccccc1`: “inactive”.
Still for that read-out and setting: next, `Cc1cccc(C)c1NC(=O)c1ccc(N)cc1`: “inactive”.
Take `NC(=O)C1(N2CCCCC2)CCN(CCCN2c3ccccc3CCc3ccc(Cl)cc32)CC1`: in assay [1], the Potency entry was “inactive”. The call in assay [2] was inactive.
Consider `Cc1ccc(C(C)OC(=O)C2(C)CCC(C(=O)O)C2(C)C)cc1` (stereo not drawn), for which, in assay [1], the Potency result is “inactive”. In addition, the result in assay [2] was inactive.
`CCN(CC)C(=O)C1CN2CCc3cc(OC)c(OC)cc3C2CC1OC(C)=O` (stereo not drawn): in assay [1], the Potency result was “inactive”.
On the same count and under the same terms, next, `Nc1ncnc2c1ncn2Cc1c(F)cccc1Cl`: “inactive”.
With `COc1ccc(CCC(C)=O)cc1`, in assay [1], the Potency entry is “inactive”. In addition, the outcome in assay [2] was inactive.
`O=C(CCOCCOCCOCCOCCC(=O)Nc1c(I)cc(I)c(C(=O)O)c1I)Nc1c(I)cc(I)c(C(=O)O)c1I`: in assay [1], the Potency entry was “inactive”. The molecule was classed as inactive in assay [2].
For `CCC1(c2cnc[nH]2)Cc2ccccc2C1`, the Potency entry in assay [1] was “inactive”.
The same measure, in the same setting: next, `Nc1ccc(C(=O)OCC(O)CO)cc1` (stereo not drawn): “inactive”.
On the same count and under the same terms, next, `CC(C)NC(=O)c1ccc(C=O)cc1`: “inactive”.
On the same count and under the same terms, next, `CN(C)CCOC1=Cc2ccccc2Sc2ccc(Cl)cc21`: “inactive”.
Take `N#CC1(c2ccc(F)cc2)CCC(=O)CC1`: in assay [1], the Potency result is “inactive”. Also, in assay [2], the call was inactive.
As to `COCCc1ccccn1`, the Potency entry in assay [1] was “inactive”.
On to `O=C(O)CCCC[P+](c1ccccc1)(c1ccccc1)c1ccccc1`, for which the Potency result in assay [1] was “inactive”. For the same molecule, the call in assay [2] was inactive.
For the molecule `COCCOCC(OC)OC`, in assay [1], the Potency result was “inactive”. Further, the molecule was called inactive in assay [2].
Consider `CC(CC(C#N)(c1ccccc1)C(C)C)N(C)C` (stereo not drawn), for which the Potency result in assay [1] was “inactive”. Besides, the call in assay [2] was inactive.
Turning to `CCOC(=O)NNc1nncc2ccccc12`, the Potency result in assay [1] was “inactive”. Further, the outcome in assay [2] was inactive.
With `C[C@@H](C1=C(CCN(C)C)Cc2ccccc21)c1ccccn1`, the Potency entry in assay [1] is “inactive”.
The same measure, in the same setting: next, `C[C@H]1C[C@@H]2[C@H]([C@@H](O)C[C@@]3(C)[C@H]2CC[C@]3(O)C(=O)CO)[C@@]2(C)C=CC(=O)C=C12`: “inactive”; `Cc1nc(N)nc(N)c1-c1ccc(Cl)c(Cl)c1`: “inactive”.
Same read-out and setting: next, `C[C@H](N)C(=O)N[C@@H](C)C(=O)NC1[C@H]2CN(c3nc4c(cc3F)c(=O)c(C(=O)O)cn4-c3ccc(F)cc3F)C[C@@H]12` (stereo partly drawn): “inactive”.
On to `C=C(C)C(=O)OCC(O)CO` (stereo not drawn), for which the Potency result in assay [1] was “inactive”. Also, the call in assay [2] was inactive.
Turning to `COc1ccc(OC(=O)N(CC(=O)O)Cc2ccc(OCCc3nc(-c4ccccc4)oc3C)cc2)cc1`, in assay [1], the Potency result was “inactive”.
Turning to `CCOc1ncc(F)c(=O)[nH]1`, the Potency result in assay [1] was “inactive”. The molecule was called inactive in assay [2].
Consider `COc1ccc2c(c1)CCCC2=O`, for which the Potency result in assay [1] was “inactive”. For the same molecule, the molecule was classed as inactive in assay [2].
`Cc1cnc(NS(=O)(=O)c2ccc(N)cc2)nc1`: the Potency result in assay [1] was “inactive”.
Regarding `CCC(=O)Oc1ccc2c(c1)CC[C@@H]1[C@@H]2CC[C@@]2(C)[C@H]1C[C@@H](OC(=O)CC)[C@@H]2OC(=O)CC`, the Potency entry in assay [1] was “inactive”. The result in assay [2] was inactive.
In the case of `O=C(CCCl)NCCc1ccccc1`, the Potency result in assay [1] was “inactive”. Further, the outcome in assay [2] was inactive.
`CC(=O)c1cc2ccccc2s1`: in assay [1], the Potency result is “inactive”. Also, the molecule was called inactive in assay [2].
Regarding `CC(=O)N1CCN(c2ccc(O)cc2)CC1`, the Potency result in assay [1] is “inactive”. Besides, the call in assay [2] was inactive.
Consider `[O-][n+]1cccc(/C(Cl)=N/OC[C@@H](O)CN2CCCCC2)c1`, for which, in assay [1], the Potency entry was “inactive”. Besides, in assay [2], the call was inactive.
Take `O=C(O)c1cn(C2CC2)c2cc(Cl)c(F)cc2c1=O`: the Potency result in assay [1] was “inactive”. Moreover, the molecule was called inactive in assay [2].
With `CCOC(=O)c1cc(=O)c2c(OCC(COc3cccc4oc(C(=O)OCC)cc(=O)c34)OC(=O)[C@@H](N)CCCCN)cccc2o1`, the Potency entry in assay [1] was “inactive”. Moreover, in assay [2], the result was inactive.
In the case of `O=C(O)c1ccc(OCCN2CCCCC2)cc1`, the Potency entry in assay [1] is “inactive”. For the same molecule, the outcome in assay [2] was inactive.
For the molecule `CC(C)CCCC(C)NCCC(C)C` (stereo not drawn), the Potency entry in assay [1] was “inactive”. Besides, in assay [2], the molecule was called inactive.
`CCOc1c(N2CCOCC2)cnn(C)c1=O`: the Potency entry in assay [1] was “inactive”. Further, in assay [2], the molecule was called inactive.
As to `Cc1cc(O)c(C)c(C)c1O`, the Potency result in assay [1] is “inactive”. Also, in assay [2], the molecule was called inactive.
